An excerpt weighted towards active compounds, which were near 1.2% of everything screened.
RGS8-Gao – regulators of human RGS8-Galphao interaction | 220,000 compounds, 0.34% hits | response (percent of control binding), % at 10 µM | P09471 | multiplexed bead flow cytometry, RGS8-Galphao binding; actives lie on both sides; in the data active = response below about 60% or above about 140%; inactive = in between;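 also: Galphao activated as the GDP aluminium fluoride complex binding bead-coupled RGS8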
Target sequence (P09471 whole entry, looked up): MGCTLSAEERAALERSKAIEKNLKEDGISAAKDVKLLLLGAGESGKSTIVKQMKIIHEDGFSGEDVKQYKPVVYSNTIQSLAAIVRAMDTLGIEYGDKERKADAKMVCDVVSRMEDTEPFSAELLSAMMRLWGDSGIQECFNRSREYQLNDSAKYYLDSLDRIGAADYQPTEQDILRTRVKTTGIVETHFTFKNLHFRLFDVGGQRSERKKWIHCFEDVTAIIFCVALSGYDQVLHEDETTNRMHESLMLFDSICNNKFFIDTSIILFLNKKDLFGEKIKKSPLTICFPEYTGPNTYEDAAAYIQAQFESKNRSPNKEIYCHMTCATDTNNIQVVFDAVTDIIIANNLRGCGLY
Avidin bead fluor – avidin bead compound fluorescence profile | Avidin beads, compound fluorescence 488/530 nm, flow cytometry; active compounds read high | fluorescence (KMESF) at 10 µM | 220,000 compounds, 0.38% hits; in the data active = fluorescence above about 47
RGS16-Gao – RGS16-Galphao interaction regulator (human). bead-based flow cytometry RGS16-Galphao binding, fluorescence; actives lie on both sides. binding response (% of control), % at 10 µM. 220,000 compounds, 0.38% hits; call rule not given here;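 also: Galphao activated by GDP with aluminum fluoride before binding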
Target sequence (O15492 whole entry, looked up): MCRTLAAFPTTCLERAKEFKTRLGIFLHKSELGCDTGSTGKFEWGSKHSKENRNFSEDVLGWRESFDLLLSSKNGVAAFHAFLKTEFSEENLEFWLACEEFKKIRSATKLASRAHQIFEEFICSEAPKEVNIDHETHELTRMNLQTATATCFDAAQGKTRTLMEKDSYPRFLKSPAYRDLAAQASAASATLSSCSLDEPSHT
Target sequence (P09471 whole entry, looked up): as the sequence (P09471 whole entry, looked up) above
RGS4-Gao reg – modulates binding of RGS4 to human Galphao | P09471 | Multiplexed bead flow cytometry; actives lie on both sides | binding response (% of control), % at 10 µM | 220,000 compounds, 0.33% hits; in the data active = binding response below about 49% or above about 150%; inactive = in between;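 also: fluorescent Galphao activated with aluminum fluoride binding bead-coupled RGS4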
RGS7-Gao – modulates binding of RGS7 to human Galphao | binding response (% of control), % at 10 µM | 220,000 compounds, 0.35% hits | P09471 | Multiplexed bead flow cytometry; actives lie on both sides; in the data active = binding response below about 49% or above about 150%; inconclusive = no clear call, values can overlap the other calls; inactive = in between;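 also: fluorescent Galphao held in activated GDP-AlF4 state binding bead-coupled RGS7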
GSH bead fluor – GSH bead compound fluorescence profile; fluorescence (KMESF) at 10 µM; GSH beads flow cytometry, compound fluorescence 488/530 nm; active compounds read high; 190,000 compounds, 0.25% hits; AID 1776; in the data active = fluorescence above about 89;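 also: glutathione beads carrying GST-tagged Bcl family fusion proteins plus one bare bead set; values are compound well signal with DMSO vehicle wells as background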
An asterisk follows results filed as active; ? = inconclusive; / = no result shown; [ ] = another dose, or the depositor's remark.

SMILES | RGS8-Gao | Avidin bead fluor | RGS16-Gao | RGS4-Gao reg | RGS7-Gao | GSH bead fluor
O=C(CSc1n[nH]c(=O)[nH]c1=O)N/N=C/c1ccccc1 | 109 | 10 | 131 | 93 | 94 | 215*
Nn1c(SCC(=O)NC2CCCc3ccccc32)nnc1-c1ccc(Cl)cc1Cl (stereo unspecified) | 101 | 12 | 101 | 100 | 97 | 12
COc1ccc(OCCNS(=O)(=O)c2ccccc2)cc1 | 97 | 9 | 98 | 94 | 96 | 9
O=C(/C=C/c1ccc2c(c1)OCO2)NCc1ccncc1 | 94 | 5 | 92 | 95 | ? | /
CCOc1ccccc1NC(=O)N1C2CCCC1CC(NC(=O)C1CC1)C2 (stereo unspecified) | 101 | 8 | 98 | 101 | 101 | 96*
COc1ccccc1N1CCN(C(=O)CSc2nc(C)c(Cc3ccccc3)c(=O)[nH]2)CC1 | 101 | 78* | 104 | 108 | 123 | 15
CC(C)C[C@H](NC(=O)c1nc[nH]c1C(=O)N1CCc2ccccc2C1)C(=O)OC(C)(C)C | 102 | 7 | 104 | 101 | ? | /
COc1ccc(S(=O)(=O)N2CCCCCC2)cc1NC(=O)Cc1ccccc1 | 97 | 48* | 102 | 98 | 106 | 8
CCN1CCN(S(=O)(=O)c2cc(C(=O)O)ccc2Cl)CC1 | 98 | 58* | 101 | 124 | ? | /
Cc1nn(-c2ccccc2)c(N)c1Sc1ccccc1[N+](=O)[O-] | 97 | 16 | 97 | 94 | 97 | 15
CC1Cc2ccccc2N1C(=O)CN1C(=O)C(=O)N(Cc2ccccc2)C1=O (stereo unspecified) | 98 | 7 | 105 | 96 | 96 | 260*
CC(=O)Nc1nnc(Cc2c[nH]c3ccccc23)s1 | 104 | 12 | 103 | 102 | 98 | 10
OCCNc1nc(SCc2ccccc2)nc2sc3c(c12)CCC3 | 97 | 21 | 97 | 94 | 105 | 8
CCCc1cc(-c2nc(-c3ccc(Cl)cc3)cs2)ccn1 | 100 | 7 | 87 | 100 | 101 | 33
COC(=O)c1ccccc1NC(=O)c1nc2nc(C)cc(C)n2n1 | 99 | 134* | 107 | 113 | 142 | 31
Cc1c(/C=N\NC(=O)c2csc3ccccc23)cnn1C | 102 | 54* | 106 | 110 | 127 | 23
Cc1cccc(S(=O)(=O)NCCC(=O)OC(C)C(=O)NC(=O)NC2CCCCC2)c1 (stereo unspecified) | 99 | 8 | 101 | 99 | 99 | 258*
Cc1nc2ccccc2c(=O)n1NC(=O)c1ccccc1[N+](=O)[O-] | 104 | 49* | 106 | 102 | 114 | 22
COc1c(Cl)cc(Cl)cc1CNc1ccc(S(N)(=O)=O)cc1 | 102 | 5 | 105 | 108 | 108 | 21
Fc1ccc(N2CCN(c3ccc4c(C(F)(F)F)cc(C(F)(F)F)nc4n3)CC2)cc1 | 100 | 92* | 121 | 117 | 133 | 15
COC(=O)c1c(NC(=O)CSc2nnc(C)c(=O)[nH]2)sc(C)c1C | 102 | 8 | 103 | 108 | 109 | 13
Cc1ccc(NC(=O)CSc2nnc(CN3CCOCC3)n2C)cc1C | 102 | 6 | 101 | 93 | 95 | 21
COC(CNC(=O)c1c[nH]c2ccc(S(=O)(=O)N3CCC4(CC3)OCCO4)cc2c1=O)OC | 90 | 3 | 70 | 95 | 96 | 26
O=c1c2ccccc2nc(SCc2cccc(F)c2)n1Cc1ccco1 | 100 | 72* | 109 | 108 | 122 | 25
Cn1c(SCC(=O)N/N=C/C=C/c2ccccc2[N+](=O)[O-])nc2ccccc21 | 100 | 28 | 97 | 100 | 101 | 10
SMILES | RGS8-Gao | Avidin bead fluor | RGS16-Gao | RGS4-Gao reg | RGS7-Gao | GSH bead fluor
NS(=O)(=O)c1ccc(NC(=O)COc2ncnc3sccc23)cc1 | 103 | 6 | 102 | 103 | ? | /
O=C(Cc1n[nH]c(=O)[nH]c1=O)N/N=C/c1ccccc1 | 104 | 21 | 103 | 103 | 102 | 9
O=C(COc1ccc(Cl)cc1Cl)OCC(=O)N1CCCc2ccccc21 | 106 | 8 | 144 | 105 | 107 | 10
CCc1ccc(N2CC(C(=O)Nc3ccc(C)c(S(=O)(=O)N4CCOCC4)c3)CC2=O)cc1 (stereo unspecified) | 145*[activator] | 5 | 168 | 181*[activator] | 152*[activator] | 34
COc1ccc(-c2ccnc3c(C(=O)O)cnn23)cc1 | 104 | 11 | 102 | 100 | 107 | 10
O=C(CSc1nnc(-c2c[nH]c3ccccc23)o1)c1ccc(-c2ccccc2)cc1 | 102 | 16 | 104 | 101 | 102 | 15
CCCn1nnc(NC(=O)c2cccc(OCC(C)C)c2)n1 | 101 | 7 | 102 | 101 | 104 | 264*
O=[N+]([O-])c1ccc(C(O)CN=Cc2ccc(O)cc2O)cc1 (stereo unspecified) | 96 | 11 | 97 | 95 | 92 | 18
CCOC(=O)N1CCN(C(=O)c2cn(CC)c3ccc(S(=O)(=O)N4CCC(C)CC4)cc3c2=O)CC1 | 103 | 23 | 110 | 101 | 98 | 8
CSCC[C@H](NC(=O)OC(C)(C)C)c1nnc(SCC=C(C)C)o1 | 100 | 8 | 101 | 100 | 101 | 267*
CC(=O)C1=C(O)C(=O)N(Cc2cccnc2)C1c1ccc(Cl)cc1 (stereo unspecified) | 100 | 21 | 100 | 100 | 102 | 16
CCCCSCc1ccc(C(=O)O)o1 | 100 | 5 | 103 | 90 | 91 | 131*
Cc1ccc(NC2=C(NCCO)C(=O)c3ccccc3C2=O)cc1 | 100 | 49* | 102 | 118 | 116 | 11
COC(=O)C1CCN(C(=O)C(C)Oc2ccc(Cl)cc2Cl)CC1 (stereo unspecified) | 102 | 57* | 104 | 108 | 138 | 28
CCc1nnc(NC(=O)CSc2nnc(CCc3nc4ccccc4[nH]3)n2C)s1 | 99 | 7 | 103 | 99 | 99 | 286*
Cc1nc(N2CCC(C)CC2)c2nnn(Cc3ccccc3)c2n1 | 84 | 4 | 38 | 82 | 84 | 89*
OC(CN1CCOCC1)c1ccc(F)cc1 (stereo unspecified) | 100 | 13 | 102 | 102 | ? | 11
CCOc1ccccc1NC(=O)Nc1ccc(Br)cn1 | 101 | 11 | 101 | 100 | 100 | 24
COC(=O)c1ccccc1NC(=S)N(Cc1ccc2c(c1)OCO2)Cc1cc2ccc(C)cc2[nH]c1=O | 105 | 16 | 107 | 105 | 103 | 8
COc1ccc(N=C2S/C(=C\c3ccc(N4CCOCC4)o3)C(=O)N2CCc2c[nH]c3ccccc23)cc1 | 91 | 23 | 97 | 99 | 96 | 113*
Cc1cc(C)n(C(=O)c2sc3cc(F)ccc3c2Cl)n1 | 103 | 11 | 106 | 100 | 101 | 23
O=C(Oc1cccnc1)c1cccc(Cl)c1 | 106 | 6 | 111 | 107 | 104 | 267*
